Outcome and AC50 data for 38 compounds are collected here from PubChem BioAssay (EPA / NIEHS).

Calls of active or inactive are those of the source. Rule for the calls: active = hit-call score of the fitted dose curve at least 0.9, where 1 is the maximum; inactive = score below 0.9.

Read-out in the first assay: Low-density lipoprotein receptor (LDLR), LDLR (gene 3949)
The assay can be described thus: BSK_CASM3C_LDLR: BioMAP Diversity Plus: CASM3C Assay for Low-density lipoprotein receptor (LDLR) Biomarker Activity (AID 2283045).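 Note: LDLR protein level on the cell surface quantified by ELISA.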 As to conditions: primary human coronary artery smooth muscle cells; actives raise or lower the signal.
Turning to `CCN(Cc1cccc(S(=O)(=O)O)c1)c1ccc(C(=C2C=CC(=[N+](CC)Cc3cccc(S(=O)(=O)O)c3)C=C2)c2ccccc2S(=O)(=O)[O-])cc1`, the result was inactive.
In the case of `CCCCOC(=O)CC(CC(=O)OCCCC)(OC(C)=O)C(=O)OCCCC`, the outcome was inactive.
On the same count and under the same terms, next, `O=c1c(-c2ccc(O)cc2)coc2cc(O)cc(O)c12`: “inactive”.
Consider `CN(C)C(=O)C1(N2CCCCC2)CCN(CC[C@@]2(c3ccc(Cl)c(Cl)c3)CN(C(=O)c3ccccc3)CCO2)CC1`, for which the concentration at half-maximal activity (AC50) is 4.45 µM (active).
As for `CCCCOC(=O)c1ccc(O)cc1`, the result was inactive.
In the case of `O=C1CCC(C2CCCCC2)CC1`, the result was inactive.
Same read-out and setting: in the case of `CCO[Si](CCCNC(N)=O)(OCC)OCC` it was “inactive”.
Same read-out and setting: in the case of `CCCCCCCCCCCCO` it was “inactive”; in that of `C[C@]12CC[C@@H]3c4ccc(O)cc4CC[C@H]3[C@@H]1CCC2=O`, “inactive”.
Consider `CC/C(=C(/CC)c1ccc(O)cc1)c1ccc(O)cc1`, for which the half-maximal activity concentration (AC50) was 8.57 µM (active).
`CCCCCc1ccc(N)cc1`: the outcome was inactive.
Same read-out and setting: next, `CN1C(=O)CC[C@H]1c1cccnc1`: “inactive”; `O=C(O)Cc1cc(I)c(Oc2ccc(O)c(I)c2)c(I)c1`: “inactive”.
Regarding `CCCCCCCCCCCC[N+](C)(C)C`, the AC50 is 21.2 µM (active).
With `CCCCCCCCCC(=O)O`, the outcome was inactive.
For the compound `Cc1cc(F)ccc1-c1cc(N2CC[C@@H](O)[C@H]2CO)ncc1N(C)C(=O)C(C)(C)c1cc(C(F)(F)F)cc(C(F)(F)F)c1`, the AC50 is 24.4 µM (active).
On to `CC(C)(C)c1csc(-c2cc3cc(OCc4ccccc4CC(=O)O)ccc3o2)n1`, for which the outcome was inactive.
As to `CC(=O)N1CCN(c2ccc(OC[C@H]3CO[C@](Cn4ccnc4)(c4ccc(Cl)cc4Cl)O3)cc2)CC1`, the half-maximal activity concentration (AC50) is 2.94 µM (active).
Still for that read-out and setting: next, `CN(C)c1ccc(C(=C2C=CC(=[N+](C)C)C=C2)c2ccc(N(C)C)cc2)cc1`: 5.4 µM (active).
The same measure, in the same setting: in the case of `O=C(Nc1ccc(Cl)cc1)Nc1ccc(Cl)c(Cl)c1` it was 7.14 µM (active).
On to `CCCCCCCCN(C)CCCCCCCC`, for which the result was inactive.
Still for that read-out and setting: in the case of `c1ccc2ccccc2c1` it was “inactive”.
`CCCCCCCCCCCO`: the result was inactive.
As for `CC[C@@H]1C[C@H](N(Cc2cc(C(F)(F)F)cc(C(F)(F)F)c2)C(C)=O)c2cc(C(F)(F)F)ccc2N1C(=O)OC(C)C`, the AC50 is 1.22 µM (active).
Turning to `CCCCCCCC[Si](OCC)(OCC)OCC`, the result was inactive.
Still for that read-out and setting: next, `O=C(OCCCCCCOC(=O)c1ccccc1)c1ccccc1`: “inactive”; `COCC(C)OCC(C)OCC(C)O` (stereo unspecified): “inactive”.
`Cc1oc2c(NC(=O)c3c(Cl)cccc3Cl)cccc2c1C(C)(C)O`: the AC50 is 15.6 µM (active).
With `Clc1cc(Cl)c2c(c1)N=C1CCCCCN1C2`, the result was inactive.
The same measure, in the same setting: in the case of `O=C(O)Cn1c(=O)n(Cc2ccc(Br)cc2F)c(=O)c2ccc(Cl)cc21` it was “inactive”; in that of `Oc1ccccc1`, “inactive”; in that of `OC12N=C(c3ccccc3)SC1Cc1cc(Cl)ccc12` (stereo unspecified), “inactive”.
Same read-out and setting: next, `Cc1ccc(C(C)C)cc1`: “inactive”; `Cc1cn([C@H]2C[C@H](N=[N+]=[N-])[C@@H](CO)O2)c(=O)[nH]c1=O`: “inactive”; `NC(=O)c1nc(-c2cccc(-c3cc(F)ccc3OCC(F)(F)C(F)(F)F)c2)n[nH]1`: “inactive”.
Still for that read-out and setting: in the case of `CCCOC(=O)c1cc(O)c(O)c(O)c1` it was “inactive”; in that of `O=CCCCC=O`, “inactive”.
`COc1cc(C(=O)NC2CCN(C)CC2)ccc1Nc1ncc2c(n1)N(C1CCCC1)CC(F)(F)C(=O)N2C`: the AC50 is 6.15 µM (active).

Read-out in the next assay: Monocyte Chemoattractant Protein-1 (MCP1), CCL2 (gene 6347)
The assay can be described thus: BSK_CASM3C_MCP1: BioMAP Diversity Plus: CASM3C Assay for Monocyte Chemoattractant Protein-1 (MCP1) Biomarker Activity (AID 2283046).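 Note: MCP-1 level quantified by ELISA 24 h after dosing.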 As to conditions: primary human coronary artery smooth muscle cells; actives raise or lower the signal.
For `CCN(Cc1cccc(S(=O)(=O)O)c1)c1ccc(C(=C2C=CC(=[N+](CC)Cc3cccc(S(=O)(=O)O)c3)C=C2)c2ccccc2S(=O)(=O)[O-])cc1`, the result was inactive.
Regarding `CCCCOC(=O)CC(CC(=O)OCCCC)(OC(C)=O)C(=O)OCCCC`, the result was inactive.
Take `O=c1c(-c2ccc(O)cc2)coc2cc(O)cc(O)c12`: the AC50 is 28.6 µM (active).
Take `CN(C)C(=O)C1(N2CCCCC2)CCN(CC[C@@]2(c3ccc(Cl)c(Cl)c3)CN(C(=O)c3ccccc3)CCO2)CC1`: the AC50 is 28.6 µM (active).
For the compound `CCCCOC(=O)c1ccc(O)cc1`, the result was inactive.
`O=C1CCC(C2CCCCC2)CC1`: the result was inactive.
Turning to `CCO[Si](CCCNC(N)=O)(OCC)OCC`, the result was inactive.
Turning to `CCCCCCCCCCCCO`, the concentration at half-maximal activity (AC50) is 34.7 µM (active).
Regarding `C[C@]12CC[C@@H]3c4ccc(O)cc4CC[C@H]3[C@@H]1CCC2=O`, the outcome was inactive.
As for `CC/C(=C(/CC)c1ccc(O)cc1)c1ccc(O)cc1`, the AC50 was 0.345 µM (active).
For `CCCCCc1ccc(N)cc1`, the result was inactive.
Still for that read-out and setting: next, `CN1C(=O)CC[C@H]1c1cccnc1`: “inactive”; `O=C(O)Cc1cc(I)c(Oc2ccc(O)c(I)c2)c(I)c1`: “inactive”.
Regarding `CCCCCCCCCCCC[N+](C)(C)C`, the AC50 is 27.1 µM (active).
Turning to `CCCCCCCCCC(=O)O`, the result was inactive.
Regarding `Cc1cc(F)ccc1-c1cc(N2CC[C@@H](O)[C@H]2CO)ncc1N(C)C(=O)C(C)(C)c1cc(C(F)(F)F)cc(C(F)(F)F)c1`, the half-maximal activity concentration (AC50) is 31 µM (active).
As for `CC(C)(C)c1csc(-c2cc3cc(OCc4ccccc4CC(=O)O)ccc3o2)n1`, the outcome was inactive.
On the same count and under the same terms, in the case of `CC(=O)N1CCN(c2ccc(OC[C@H]3CO[C@](Cn4ccnc4)(c4ccc(Cl)cc4Cl)O3)cc2)CC1` it was “inactive”.
With `CN(C)c1ccc(C(=C2C=CC(=[N+](C)C)C=C2)c2ccc(N(C)C)cc2)cc1`, the AC50 is 1.07 µM (active).
As to `O=C(Nc1ccc(Cl)cc1)Nc1ccc(Cl)c(Cl)c1`, the outcome was inactive.
Still for that read-out and setting: in the case of `CCCCCCCCN(C)CCCCCCCC` it was “inactive”; in that of `c1ccc2ccccc2c1`, “inactive”.
For `CCCCCCCCCCCO`, the result was inactive.
On to `CC[C@@H]1C[C@H](N(Cc2cc(C(F)(F)F)cc(C(F)(F)F)c2)C(C)=O)c2cc(C(F)(F)F)ccc2N1C(=O)OC(C)C`, for which the result was inactive.
On to `CCCCCCCC[Si](OCC)(OCC)OCC`, for which the result was inactive.
Still for that read-out and setting: next, `O=C(OCCCCCCOC(=O)c1ccccc1)c1ccccc1`: “inactive”; `COCC(C)OCC(C)OCC(C)O` (stereo unspecified): “inactive”; `Cc1oc2c(NC(=O)c3c(Cl)cccc3Cl)cccc2c1C(C)(C)O`: “inactive”.
Turning to `Clc1cc(Cl)c2c(c1)N=C1CCCCCN1C2`, the result was inactive.
Turning to `O=C(O)Cn1c(=O)n(Cc2ccc(Br)cc2F)c(=O)c2ccc(Cl)cc21`, the outcome was inactive.
Still for that read-out and setting: next, `Oc1ccccc1`: “inactive”; `OC12N=C(c3ccccc3)SC1Cc1cc(Cl)ccc12` (stereo unspecified): “inactive”; `Cc1ccc(C(C)C)cc1`: “inactive”.
In the case of `Cc1cn([C@H]2C[C@H](N=[N+]=[N-])[C@@H](CO)O2)c(=O)[nH]c1=O`, the result was inactive.
Still for that read-out and setting: next, `NC(=O)c1nc(-c2cccc(-c3cc(F)ccc3OCC(F)(F)C(F)(F)F)c2)n[nH]1`: “inactive”.
Still for that read-out and setting: next, `CCCOC(=O)c1cc(O)c(O)c(O)c1`: “inactive”; `O=CCCCC=O`: “inactive”.
Take `COc1cc(C(=O)NC2CCN(C)CC2)ccc1Nc1ncc2c(n1)N(C1CCCC1)CC(F)(F)C(=O)N2C`: the AC50 was 25.1 µM (active).

In general, AC50 refers to the midpoint of the concentration-response curve, whichever way the signal moves.
